# Measurements taken from the supplement of paper PMC3334620.
# Over roughly 33,000 sequences, “E-score (-0.5 to 0.5)” has its median near -0.016; the highest 2% begin near 0.31. Many of the other results were omitted from the sample, so the highest values are more common in it than they were.
# Molecular target: Cst6 (UniProt P40535)
# Assay: PBM E-score (8-mer binding enrichment) (E-score (-0.5 to 0.5)); higher = stronger / more preferred TF binding
# Conditions: protein concentration: 200 nM; construct: GST-DNA-binding domain
# Outline: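 Detection of bound protein used fluorescent anti-GST, with scans normalised by masliner. The proteins were GST-tagged yeast transcription factors applied at about 100-200 nM to universal all-10-mer Agilent arrays made double-stranded by primer extension. Each ungapped eight-base word, pooled with its reverse complement, was scored with an E-score from the Universal PBM Analysis Suite.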
# UniProt P40535, sequence (P40535 whole entry): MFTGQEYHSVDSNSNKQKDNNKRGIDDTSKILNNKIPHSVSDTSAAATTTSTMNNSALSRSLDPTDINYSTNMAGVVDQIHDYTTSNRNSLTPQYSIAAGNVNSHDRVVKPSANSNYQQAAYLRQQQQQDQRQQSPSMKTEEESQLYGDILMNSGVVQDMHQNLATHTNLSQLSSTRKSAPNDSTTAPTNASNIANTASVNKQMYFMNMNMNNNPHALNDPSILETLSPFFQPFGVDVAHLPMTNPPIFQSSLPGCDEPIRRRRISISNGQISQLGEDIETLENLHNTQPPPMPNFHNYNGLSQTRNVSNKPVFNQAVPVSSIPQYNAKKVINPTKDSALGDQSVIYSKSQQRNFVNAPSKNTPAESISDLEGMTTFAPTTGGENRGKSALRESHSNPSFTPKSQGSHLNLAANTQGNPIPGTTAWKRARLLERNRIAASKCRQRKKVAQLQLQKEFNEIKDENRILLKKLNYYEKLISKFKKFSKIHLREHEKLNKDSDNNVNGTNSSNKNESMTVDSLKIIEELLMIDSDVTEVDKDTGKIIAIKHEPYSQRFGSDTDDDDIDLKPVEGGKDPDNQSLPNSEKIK
row,Sequence,PBM E-score
1,CTAAAGGC,0.0355
2,CATGATGC,0.28
3,GCACTCTA,-0.0783
4,TGACGGCA,0.371
5,AACACCTC,-0.0672
6,CGGTCATC,0.085
7,GCGACTAA,0.0201
8,ATATCATG,0.19
9,CAATAAAA,0.165
10,GCTAACCC,-0.223
11,ACCTGCGA,-0.26
12,CTTTGGGC,-0.163
13,ACAATGAC,0.336
14,CTTCGATA,0.178
15,CGATATAA,0.225
16,ATGATGCG,0.296
17,CTCCGTAA,-0.0462
18,AGACGTAT,0.144
19,GGTGACCA,-0.0455
20,AACAGAAA,0.213
21,CCGATGTA,-0.0196
22,CTAACTAG,0.0585
23,GACGTGAC,0.394
24,AGATTGAG,0.228
25,CGACGTCA,0.491

row,Sequence,PBM E-score
1,ACCCCCCC,-0.357
2,CACGGCAC,0.356
3,TTACGGAA,0.178
4,GCGTAACC,0.14
5,CCAATGAC,0.314
6,GTATACCA,-0.051
7,AGGTTCCA,-0.124
8,CGACGGCG,0.257
9,CATTGACC,0.149
10,CACGGCAG,0.142
11,ACGGCACC,0.391
12,CCAATGAA,-0.187
13,ACCTATTA,0.0751
14,GTAATTTA,0.333
15,AAGTCTGC,-0.226
16,ACGACGTG,0.061
17,CATGACGA,0.438
18,AAGGCACT,-0.0255
19,ATGTCGCA,-0.0497
20,CATCACCG,0.305
21,CAAACTTG,-0.0352
22,CATTACGC,0.219
23,ACGCGTCC,-0.129
24,ACGTTAGG,0.112
25,CACGCATA,-0.215

row,Sequence,PBM E-score
1,CCCAAGAC,-0.0855
2,AAAATAAC,0.178
3,AACACCCA,-0.246
4,CGGTTAAG,-0.0846
5,AAACGGCT,0.105
6,GGACGTCA,0.468
7,ACCGTCAT,0.418
8,GGATTGCA,0.0154
9,AATATTGG,0.0316
10,ATGAGGTA,0.312
11,CCTTATGA,0.159
12,ATTACGGC,0.266
13,CCGGTAGA,-0.132
14,CTAAAAAA,0.273
15,CGAGCCCG,-0.126
16,CGCTGCGA,0.0077
17,CCTTGACC,-0.19
18,CCGGCGCA,-0.107
19,CAGCCTTA,-0.254
20,AGCTTGGA,-0.274
21,AGTACGTA,0.267
22,ACGTTATA,0.31
23,CCGGTGAA,0.0804
24,CACGTAAA,0.181
25,AATCACTA,0.159

row,Sequence,PBM E-score
1,GCGCGTCC,-0.198
2,TTAAATAA,0.18
3,GCATTACA,0.187
4,CGGTCTTC,-0.0638
5,AGAACGGG,-0.0993
6,CCTAATAA,0.00168
7,CAATATTG,0.306
8,AACGTCCA,0.0436
9,TCTCGTCA,0.329
10,CCGTCAGC,0.0302
11,AGCCAGTC,-0.244
12,CATTTCAA,0.222
13,CCCGTATA,-0.0644
14,GTCATAAA,0.331
15,GATTAATA,0.261
16,ATAAGAAA,0.327
17,CTAACGTC,0.356
18,GATGACAC,0.286
19,CTGAAATC,0.0366
20,AGTACGTG,-0.125
21,AGGACGTA,-0.126
22,GATATATA,0.304
23,CTTCGAAG,-0.21
24,CACGCCGC,0.0528
25,GCGCCGAA,0.132

row,Sequence,PBM E-score
1,CGTAAAGA,0.167
2,TGACCTAA,0.362
3,ACGGGGCC,0.00152
4,CATGACCA,0.0978
5,AGAACCGA,-0.127
6,GTGCGTGA,0.136
7,CGAATGAC,0.348
8,AGGGCATA,0.0409
9,ATTCTTAG,0.0174
10,AGGGCGCA,-0.0682
11,ACTCACCA,0.043
12,CTGACAGC,-0.148
13,TAGGCTGA,-0.0803
14,GGACGAAA,0.0732
15,GGTTCTAC,-0.204
16,CCACTTCA,-0.197
17,ATACATCA,0.398
18,CGGGTTCA,-0.134
19,ATCAAAGG,-0.0902
20,ATTATTTA,0.305
21,CCTTACCA,-0.119
22,GGGTGCCA,-0.137
23,CGTAATCC,0.3
24,AATATTAC,0.241
25,GTACGCAA,0.0898

row,Sequence,PBM E-score
1,AGTGACTC,0.0809
2,ACGCCGGG,-0.254
3,CCACGGCA,0.235
4,GAGGCGAA,0.0301
5,ATGTAACG,0.235
6,AGACGTCA,0.484
7,ACTATATA,0.316
8,CCGTATGA,0.226
9,GACGAGAA,0.242
10,CGCGCCGC,0.326
11,GCGCCGCA,0.38
12,GAGCGTCA,0.271
13,ACTGTGTA,-0.043
14,GCATTGTA,0.047
15,ATATACAT,0.16
16,CAACGTCC,-0.263
17,CCGGATTC,-0.172
18,CCGTCGAA,0.0203
19,CTTTAGGA,-0.0677
20,CATGATAA,0.155
21,ATACGGCA,0.394
22,ACCTTTGC,-0.095
23,AACGGTTG,0.0747
24,ACGTCAGA,0.464
25,ATCGCTGG,-0.217

row,Sequence,PBM E-score
1,CCAGGCGA,-0.317
2,AGACATAA,0.0351
3,AAACAGGC,-0.0905
4,CTAATTTC,0.128
5,AGGCGCCT,0.207
6,CCGAGGCG,0.0158
7,GATGATGA,0.319
8,TGTCACAA,0.254
9,AGGACAAC,0.0452
10,CATTCCAG,-0.0492
11,ATGTGACA,0.151
12,AGCCGGCT,-0.193
13,CCGTAAGG,-0.113
14,GCGCCGTA,0.384
15,AGAGGTAA,-0.119
16,ATCGATAC,0.171
17,CTCCAGAC,-0.158
18,CGCCTCAC,0.135
19,ATTGACAG,0.0614
20,GAGCCAGC,-0.299
21,GGAAGGCC,-0.136
22,AACAAATT,0.32
23,CATATAAG,0.146
24,AGCATCAC,0.0541
25,GACGATGA,0.301

row,Sequence,PBM E-score
1,CCGTCAAC,0.0147
2,AAATTATT,0.314
3,ATTAAAAA,0.323
4,CACGTATA,0.167
5,TCACGTCA,0.49
6,TAACCTAA,0.158
7,ACGGCACG,0.348
8,AAGTTAAT,0.213
9,AGCCTTAT,-0.0913
10,GTGTAATA,0.214
11,AGACCTCA,0.022
12,GCAGTTCA,0.0321
13,CTGAAACA,-0.0169
14,CATACATG,0.0541
15,AAGAACAG,0.0582
16,CGAAATCA,0.269
17,ATGACGGA,0.417
18,ATACCCTG,-0.0744
19,CTGATGAC,0.292
20,AACTGCTC,-0.0302
21,AAATTCGG,0.0235
22,GTCATTTA,0.368
23,CAGTTGGC,-0.175
24,CCTAACAG,0.00445
25,CATGCATG,0.0335

row,Sequence,PBM E-score
1,AGCTGTGA,0.135
2,AGTATGGG,-0.162
3,AACGTTAC,0.137
4,ATCATACG,0.308
5,AGTGAACG,-0.0226
6,CCCTTCCG,-0.274
7,AATATTAT,0.242
8,AAGAACAA,0.327
9,AGTGATAT,0.0988
10,TCTCGGCA,-0.0951
11,CATTGACA,0.0835
12,ACCTTTGA,-0.156
13,CTCATGCA,0.00428
14,ATCGTCTC,-0.0844
15,GTCACCGA,0.426
16,AAACGGCG,0.369
17,ATGTCGTG,0.0262
18,AATGATAG,0.174
19,CGTAATAG,0.318
